Assay results reported in the supplement of paper PMC8183993.
Several values for one entry are separate records, joined by “and”; a condition that tells them apart may be missing. Identical values can stand only once. Counter-ions that a name gives are not always drawn. ± gives the standard deviation of the averaged measurements. Over roughly 3,100 compounds, “mean cytoplasmic OPP incorporation (global translation) relative to DMSO” has its median near 100; the lowest 2% begin near 56. Many of the other results were omitted from the sample, so the lowest values are more common in it than they were.

test system: U2OS; test: mean cytoplasmic OPP incorporation (global translation) relative to DMSO (% of DMSO); higher = more protein synthesis; settings: 10 µM; 24 h
Protocol: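 Primary image-based screen in U2OS cells: compounds at 10 uM for 24 h, then a 1 h o-propargyl-puromycin (OPP) pulse, click labelling, and high-throughput microscopy. Mean cytoplasmic OPP intensity and nuclei count were normalised to DMSO wells within each plate (DMSO = 100) and averaged over triplicate plates.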

SMILES	mean cytoplasmic OPP incorporation
C[C@H](NC(=O)[C@@H]1CCCN1C(=O)[C@@H]1CCCN1C(=O)[C@@H](O)[C@H](N)Cc1ccccc1)C(N)=O [Apstatin]	101
CSc1ccc(/C=C2/C(C)=C(CC(=O)O)c3cc(F)ccc32)cc1 [Sulindac Sulfide]	104
C[C@H](NC(=O)/C(C#N)=C/c1ccc(O)c(O)c1)c1ccccc1 [Tyrphostin B44, (+) enantiomer]	96
CCCC[C@@H](C=O)NC(=O)[C@H](CC(C)C)NC(=O)OCc1ccccc1 [Calpeptin]	106 ± 7.2
Cc1[nH]c2ccccc2c1CCNCc1ccc(/C=C/C(=O)NO)cc1 [Panobinostat]	51.6
CC(=O)NCCc1c(Cc2ccccc2)[nH]c2ccccc12 [Luzindole]	103
O=C(/C=C/c1cccc(S(=O)(=O)Nc2ccccc2)c1)NO [Belinostat (PXD101)]	65.5
COc1cc(OC)c(NC(=O)Nc2cc(C)on2)cc1Cl	103
COC(=O)[C@]12CCC(C)(C)C[C@H]1[C@H]1C(=O)C=C3[C@@]4(C)C=C(C#N)C(=O)C(C)(C)[C@@H]4CC[C@@]3(C)[C@]1(C)CC2 [Bardoxolone Methyl]	25.6
CN(C)c1nc(N)c(C(=O)Nc2cccnc2)nc1Cl [ACDPP hydrochloride]	97.2
CCCc1cc(C)[nH]c(=O)c1CNC(=O)c1cc(-c2ccnc(N3CCN(C)CC3)c2)cc2c1cnn2C(C)C	112
O=C(O)Cc1ccc(OCCNC[C@H](O)c2ccccc2)cc1 [ZD 2079 hydrochloride]	103
CCCC(CCC)C(=O)NO [Valproic acid hydroxamate]	110
NC(N)=NCCC[C@H](NC(=O)[C@@H]1CCCN1C(=O)[C@H](N)Cc1ccccc1)C(=O)CCl	99.7
CC(C)SC(=N)N [S-Isopropylisothiourea hydrobromide]	102
O=C(Nc1ccccc1-c1cn2c(CN3CCNCC3)csc2n1)c1cnc2ccccc2n1	48.8
Cc1cc(C(=O)O)sc1C(N)C(=O)O (centres undefined)	104
CCOc1ccccc1OCC1CNCCO1 (centres undefined) [Viloxazine hydrochloride]	87.8
OCC1OC(n2cnc3c(NC4CCCC4)nc(Cl)nc32)C(O)C1O (centres undefined) [2-Chloro-N6-cyclopentyladenosine]	116
Nc1nc(Nc2ccc(S(N)(=O)=O)cc2)nn1C(=O)c1c(F)cccc1F	50.1
O=[N+]([O-])c1ccccc1S(=O)(=O)NCC1CCC(CNCC2CCc3ccccc3C2)CC1 (centres undefined) [NTNCB hydrochloride]	114
CC(C)NCCN(C(C)C)S(=O)(=O)c1ccc(Cl)cc1Cl	95.9
CC1=C(/C=C/C(C)=C/C=C/C(C)=C/C(=O)O)C(C)(C)CCC1O (centres undefined) [4-Hydroxyretinoic acid]	101
C=C1C(=O)O[C@@H](CCC)[C@@H]1C(=O)O [Butyrolactone 3]	100
CCC[C@H](NC(=O)/C(C#N)=C/c1cccc(Br)n1)c1ccccc1	27.2
CCCn1c(=O)c2[nH]c(-c3ccccc3)nc2n(CCC)c1=O [1,3-Dipropyl-8-phenylxanthine]	99.1
CN1CCC(c2c(O)cc(O)c3c(=O)cc(-c4ccccc4Cl)oc23)C(O)C1 (centres undefined) [Flavopiridol (Alvocidib) HCl]	58.4

SMILES	mean cytoplasmic OPP incorporation
CCCS(=O)(=O)c1nc(NC2CC2)cc(-c2ccc3c(ccn3C3CC(C)(C)NC(C)(C)C3)c2)n1	21.1
COc1ccc(-c2ccc3ncc4c(c3c2)n(-c2ccc(N3CCNCC3)c(C(F)(F)F)c2)c(=O)n4C)cn1	33.4 ± 16
C[C@H](CCC(=O)NCC(=O)O)[C@H]1CC[C@H]2[C@@H]3CC[C@@H]4C[C@H](O)CC[C@]4(C)[C@H]3C[C@H](O)[C@]12C [Glycodeoxycholic acid]	102
COc1cc(C(=O)NC(=S)Nc2cccc(NC(=O)c3ccccc3)c2)cc(OC)c1OC	117
CCCCCCCCOC(=O)/C=C/c1ccc(O)c(O)c1 [n-Octyl caffeate]	88.9
CC(/C=C/C(=O)NO)=C\[C@@H](C)C(=O)c1ccc(N(C)C)cc1 [Trichostatin A]	66.2 ± 33
COc1ccc(CCN2CCN(CCCc3ccccc3)CC2)cc1OC	111
O=C1c2c(O)ccc(O)c2C(=O)c2c(NCCNCCO)ccc(NCCNCCO)c21 [Mitoxantrone dihydrochloride]	20.9
CC(=O)OCCN1C(=O)c2c(C)nc3ccc(S(=O)(=O)N4CCOCC4)cc3c2C1=O [Ivachtin]	105
CC(=O)Nc1ccccc1 [Acetanilide (Antifebrin)]	102
Nc1ccc(-c2ccc3ncc4ccc(=O)n(-c5cccc(C(F)(F)F)c5)c4c3c2)cn1 [Torin 2]	67.6 ± 3.6
CCN(CC)Cc1ccc2cc(COC(=O)Nc3ccc(C(=O)NO)cc3)ccc2c1 [ITF2357 (Givinostat)]	104
C[C@H](NC(=O)/C(C#N)=C/c1cccc(Br)n1)c1ccccc1	56.2 ± 5.9
CC(NC(=O)C(Cc1ccccc1)NC(=O)OCc1ccccc1)C(=O)CF (centres undefined)	101
O=C1c2ccccc2C(=O)c2c(NCCc3ccc(O)cc3)ccc(NCCc3ccc(O)cc3)c21	120
C/C(=N\NC(=O)C1C(=O)NCC1c1ccccc1)c1cccc(Br)c1 (centres undefined)	102
CCN(CC)CCNC(=O)c1c(C)[nH]c(/C=C2\C(=O)Nc3ccc(Cl)cc32)c1C	124
O=C(CCCCCCC(=O)NO)NO [Suberoyl bis-hydroxamic acid]	88.4
C[N+](C)([O-])CCNc1ccc(NCC[N+](C)(C)[O-])c2c1C(=O)c1c(O)ccc(O)c1C2=O [Banoxantrone dihydrochloride]	87.9
O=C(O)c1cc(O)ccc1O [Gentisic acid]	101
CCS(=O)(=O)c1cccc(-c2cc(C(=O)NC3CCN(C)CC3)c(C)c3[nH]c4ncc(C)cc4c23)c1	46.8
Cc1[nH]c(/C=C2\C(=O)Nc3ccc(S(=O)(=O)N(C)c4cccc(Cl)c4)cc32)c(C)c1C(=O)N1CCN(C)CC1	88.9
NS(=O)(=O)c1ccc(NC(=O)Nc2ccc(F)cc2)cc1	98.7
CCOC(=O)C1=CN(Cc2ccccc2)C=C(C(=O)OCC)C1c1ccccc1	99.2
Nc1ncn(C2CC(O)C(CO)O2)c(=O)n1 (centres undefined) [5-Aza-2-deoxycytidine]	94.5
NCCCCCc1c[nH]cn1 [Impentamine dihydrobromide]	99.3
Cc1ccc(NC(=O)C(C)C)cc1C1CCN(Cc2ccc(Oc3ccc(F)c(F)c3)cc2)CC1	108

SMILES	mean cytoplasmic OPP incorporation
Cc1cc2c(cc1C1(c3ccc(C(=O)O)cn3)CC1)C(C)(C)CCC2(C)C	109
COC(=O)[C@@H](N)CSC/C=C(\C)CC/C=C(\C)CCC=C(C)C [S-Farnesyl-L-cysteine methyl ester]	95.9
CCCC[C@@H](C=O)NC(=O)OC(C)(C)C	101
Cc1cnc(NC(=O)Nc2cc(Br)c(C)cc2OC[C@@H]2CNCCO2)cn1	45.6
O=C(c1ccc(Cl)cc1Cl)n1nnc2ccccc21	111
CCCCC[C@H](O)/C=C/C=C\CCCCCCCC(=O)O [13(S)-Hydroxy-9Z,11E-octadecadienoic acid]	99.3
Cc1cc(I)ccc1Nc1c(C(=O)NOCC2CC2)cc(F)c(F)c1F	97.5
CC[C@H](C)[C@H](N)C1=N[C@H](C(=O)N[C@@H](CC(C)C)C(=O)N[C@H](CCC(=O)[O-])C(=O)N[C@H](C(=O)N[C@H]2CCCCNC(=O)[C@H](CC(N)=O)NC(=O)[C@@H](CC(=O)[O-])NC(=O)[C@H](Cc3cnc[nH]3)NC(=O)[C@@H](Cc3ccccc3)NC(=O)[C@H]([C@@H](C)CC)NC(=O)[C@@H](CCCN)NC2=O)[C@@H](C)CC)CS1.[Zn+2] [Bacitracin zinc]	107
CC(C)Oc1ccc2c(=O)c3cc(C(=O)O)ccc3oc2c1	102
CCCCCCCCCCCCCCCC(=O)C1=C(O)[C@@H](CO)OC1=O	104
COc1cc(NC(C)CCCN)c2ncccc2c1 (centres undefined) [Primaquine diphosphate]	36.1
Cc1cc(C)c(S(=O)(=O)Nc2ccccc2C(F)(F)F)c(C)c1	97.3
CCCn1c(=O)c(C)cn2nc(N)nc12	104
CCC(=O)N1CCN(c2ccc(-n3c(=O)ccc4cnc5ccc(-c6cnc7ccccc7c6)cc5c43)cc2C(F)(F)F)CC1 [Torin 1]	73
CCN(C(=O)CO)[C@H]1CN(/C(=N\C#N)Nc2cccc(OC(F)F)c2)N=C1c1ccc(Cl)c(Cl)c1	107
CC(=O)N[C@@H](CSCC=C(C)CCC=C(C)CCC=C(C)C)C(=O)O [Acetyl-S-farnesyl-L-cysteine]	123
COc1ccc(CN2C(=O)C(=O)c3cc(OC(F)(F)F)ccc32)cc1	102
C[C@H](CC[C@@H]1OC1(C)C)[C@H]1CC[C@H]2[C@@H]3CC=C4C[C@@H](O)CC[C@]4(C)[C@H]3CC[C@]12C [24(S),25-Epoxycholesterol]	112
CC(C)[C@H](C(=O)Nc1ccc(C(=O)NO)cc1)c1ccccc1	53
N[C@@H](Cc1cc(I)c(Oc2ccc(O)cc2)c(I)c1)C(=O)O [3,5-Diiodo-L-thyronine]	103
CN1CCN(C(=O)c2nc3ccc(Cl)cc3[nH]2)CC1	81.1
CC(C)C[C@@H](C=O)NC(=O)[C@H](CC(C)C)NC(=O)[C@H](CC(C)C)NC(=O)OCc1ccccc1	91.4 and 56.1
Cc1nnc(-c2ccc3occ(-c4ccc([S+](C)[O-])cc4)c3c2)o1 (centres undefined)	105
CN1CCCN(C(=O)c2cccc(-c3ccc(/C=C4/C(=O)Nc5ccc(Cl)cc54)o3)c2)CC1	55.4
N[C@H](C(=O)O)[C@H](OCc1ccccc1)C(=O)O (racemic)	103
